# Laboratory results published in PubChem BioAssay AID489028 (Sanford-Burnham Center for Chemical Genomics, 2010).
# The whole screen tested about 10,000 compounds, of which about 5,600 (56%) were called active. No stated cut-off is given here; in the data, active means inhibition above about 40%; inactive means the rest. The set was probably picked from earlier hits. A selection follows.
# Target: Protein Mdm4 (Homo sapiens) + E3 ubiquitin-protein ligase Mdm2 (Homo sapiens) (UniProt O15151+Q00987)
# Assay: inhibition of human Mdm2/MdmX pairing – luminescence, single concentration, confirmation (AID 489028)
# Conditions: Mdm2-MdmX binding, luminescent assay; at 8 µM; active compounds read high
# Sequence of Protein Mdm4 (Homo sapiens) + E3 ubiquitin-protein ligase Mdm2 (Homo sapiens) (O15151 whole entry, looked up): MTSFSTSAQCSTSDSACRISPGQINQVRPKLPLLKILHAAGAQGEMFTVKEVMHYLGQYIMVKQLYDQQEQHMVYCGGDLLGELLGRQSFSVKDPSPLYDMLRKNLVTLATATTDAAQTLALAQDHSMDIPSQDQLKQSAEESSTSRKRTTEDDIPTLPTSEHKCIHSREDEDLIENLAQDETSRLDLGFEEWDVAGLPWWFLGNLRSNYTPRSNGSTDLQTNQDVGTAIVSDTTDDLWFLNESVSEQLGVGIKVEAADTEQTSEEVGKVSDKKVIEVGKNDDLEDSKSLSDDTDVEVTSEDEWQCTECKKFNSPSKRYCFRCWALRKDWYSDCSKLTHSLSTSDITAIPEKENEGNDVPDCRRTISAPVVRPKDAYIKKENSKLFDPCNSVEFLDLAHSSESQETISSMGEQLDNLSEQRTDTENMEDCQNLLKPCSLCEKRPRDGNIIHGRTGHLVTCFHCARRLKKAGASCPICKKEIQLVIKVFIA
# Sequence of Protein Mdm4 (Homo sapiens) + E3 ubiquitin-protein ligase Mdm2 (Homo sapiens) (Q00987 whole entry, looked up): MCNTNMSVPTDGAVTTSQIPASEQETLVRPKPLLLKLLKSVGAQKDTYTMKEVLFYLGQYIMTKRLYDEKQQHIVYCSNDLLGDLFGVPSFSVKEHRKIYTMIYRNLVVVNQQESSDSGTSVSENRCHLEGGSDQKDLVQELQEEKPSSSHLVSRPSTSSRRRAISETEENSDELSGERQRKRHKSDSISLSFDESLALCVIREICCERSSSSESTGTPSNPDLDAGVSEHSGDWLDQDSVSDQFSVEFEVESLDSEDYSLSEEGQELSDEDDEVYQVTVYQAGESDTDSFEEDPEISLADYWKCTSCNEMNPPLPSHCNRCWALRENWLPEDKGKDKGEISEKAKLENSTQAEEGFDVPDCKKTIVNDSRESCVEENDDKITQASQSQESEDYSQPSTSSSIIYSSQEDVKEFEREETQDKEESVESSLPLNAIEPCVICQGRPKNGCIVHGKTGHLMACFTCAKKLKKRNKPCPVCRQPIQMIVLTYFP
row,SMILES,inhibition
1,OCCCNc1nccc(-c2cc(Nc3cccc(Cl)c3)ncn2)n1,99.8% (active)
2,CCc1ccc(-c2cc3c(=O)n(CC(=O)NCCCN4CCN(Cc5ccccc5)CC4)nc(C)n3n2)cc1,55.5% (active)
3,CC(C)Oc1c(Br)cc(Br)cc1/C=N/NC(N)=S,15.2% (inactive)
4,O=C(NC(=O)c1ccccc1N1CCCCC1)Nc1ccc(Br)cc1,54.9% (active)
5,COc1cccc(CNCCc2c[nH]c3ccccc23)c1OCc1ccccc1F,45.4% (active)
6,CCSc1nsc(NC(=O)Nc2cccc(C(C)=O)c2)n1,40.8% (active)
7,CNC[C@H](CC1CCCCC1)NC[C@H](NCCC1CCCC1)[C@H](C)O,77% (active)
8,CN(C)CC(O)COc1ccc(C(C)(C)c2ccc(OCC(O)CN(C)C)cc2)cc1 (stereo not drawn),89.7% (active)
9,Cc1[nH]c(C)c(S(=O)(=O)N2CCN(c3cccc(C(F)(F)F)c3)CC2)c1C(=O)N1CCCCC1,52.8% (active)
10,O=C(/C=C/c1ccc(Cl)c([N+](=O)[O-])c1)c1cccnc1,66.7% (active)
11,COc1ccccc1-n1nnnc1S(=O)(=O)Cc1ccc(Cl)cc1,74.9% (active)
12,Cc1ccc(C(=O)N/C(=C/c2ccc(-c3cccc([N+](=O)[O-])c3)o2)C(=O)NCCCN(C)C)cc1,49.5% (active)
13,C=C(C)C(=O)O[C@H]1C/C(C)=C\C(=O)/C=C(\C)[C@H](O)[C@@H]2OC(=O)C(=C)[C@@H]21,56.6% (active)
14,Cc1nnnn1/C(=C\c1ccccc1)C(=O)OCC(=O)N1CC2(C)CC1CC(C)(C)C2 (stereo not drawn),47.9% (active)
15,Cc1ccc(-c2cccc([C@H]3[C@@H]4C=CC[C@@H](C)[C@@H]4C(=O)N3Cc3ccccc3)c2)cc1,-5.3% (inactive)
16,COc1ccc(CC(=O)Nc2ccc(-c3nnc(-c4ccc(C)cc4)o3)cc2)cc1,15.7% (inactive)
17,CCCCNC(=O)C(C)N(CCN(C)C)C(=O)CCCN1C(=O)NC(c2ccc(Cl)cc2)C(C(=O)OCc2ccccc2)=C1C (stereo not drawn),15.1% (inactive)
18,O=c1[nH]c(CCl)nc2cc(-c3ccc(Cl)cc3)sc12,7.45% (inactive)
19,C=CCn1c(C)cc(C(=O)CN2C(=O)c3ccccc3C2=O)c1C,68% (active)
20,Oc1cccc(/C=N/Nc2ccc(Cl)nn2)c1O,61.2% (active)
21,COc1cc(N=Cc2c(O)[nH]c3ccccc23)cc(OC)c1OC,73.8% (active)
22,COc1ccc(C(=O)NC2CCCc3c2cnn3-c2cccc(C)c2C)c(OC)n1 (stereo not drawn),94.8% (active)

row,SMILES,inhibition
1,Cc1c(NC(=O)CSc2cccc3cccnc23)c(=O)n(-c2ccccc2)n1C,10.3% (inactive)
2,COc1ccc(-c2cc(C3CCN(c4ncccc4[N+](=O)[O-])CC3)[nH]n2)cc1,24.6% (inactive)
3,C/C(=N\N=C(N)N)c1ccc(Cl)cc1,23% (inactive)
4,CCCCn1ccnc1C(=O)c1cccc(S(=O)(=O)N2c3ccccc3CC2C)c1 (stereo not drawn),9.35% (inactive)
5,CCOC(=O)c1c(-c2ccc(C)cc2)csc1/N=C(\C)C1=C(O)c2ccccc2C1=O,28.7% (inactive)
6,Cn1cc(/C=C/c2nc3ccccc3c(=O)n2-c2cccc([N+](=O)[O-])c2)c2ccccc21,40.4% (active)
7,Cc1cccc(CN2CCC(CNC(=O)Nc3ccc(F)c(Cl)c3)CC2)c1,36% (inactive)
8,CC[C@]1(O)C[C@@H]2CN(CCc3c([nH]c4ccccc34)[C@@](C(=O)OC)(c3cc4c(cc3OC)N(C)[C@H]3[C@@](O)(C(=O)OC)[C@H](OC(C)=O)[C@]5(CC)C=CCN6CC[C@]43[C@@H]65)C2)C1,72.5% (active)
9,O=C(COC(=O)/C=C/c1cn(-c2ccccc2)nc1-c1cccnc1)Nc1ccc(Cl)cc1Cl,18.3% (inactive)
10,O=C(CCCN1C(=O)/C(=C/c2ccccc2)SC1=S)Nc1ccc(O)cc1,93.9% (active)
11,N#CC1=C(N)Oc2cc(O)ccc2C1C1CCCCC1 (stereo not drawn),45.4% (active)
12,CCOc1cc(N2CCOCC2)c(OCC)cc1NC(=O)COc1cccc2cccnc12,80.8% (active)
13,Cn1c(=O)n(C)c2cc(C(=O)Nc3ccc(Br)cc3)ccc21,35.1% (inactive)
14,CC(=O)c1ccc(S(=O)(=O)N2CCN(C(=O)/C=C/c3ccc4ccccc4n3)CC2)cc1,71.5% (active)
15,CCCc1nc(NCc2ccc3c(c2)OCO3)c2nnn(Cc3ccccc3Cl)c2n1,62% (active)
16,COc1ccc(C(=O)NC(=S)NNC(=O)CCc2ccccc2)cc1,4.55% (inactive)
17,CS(=O)(=O)N(CC(O)Cn1c2ccccc2c2ccccc21)c1cccc2ccccc12 (stereo not drawn),15.5% (inactive)
18,COc1ccccc1/C=N\Nc1cc(C)nc(-n2nc(C)cc2C)n1,31.1% (inactive)
19,COC(=O)c1c(NC(=O)COc2ccc(Cl)cc2Cl)sc2c1CC(C)(C)NC2(C)C,73.6% (active)
20,CC1=C(C)CC(C(=O)NNC(=O)c2ccccc2O)C(C(=O)O)C1 (stereo not drawn),38.8% (inactive)
21,Cc1ccc(N(Cc2cc(=O)[nH]c3ccccc23)C(=O)CCl)cc1,74.9% (active)
22,CCOc1ccc2nc(Cl)c(C3CC(c4ccccc4)=NN3C(=O)c3cccs3)cc2c1 (stereo not drawn),5.3% (inactive)

row,SMILES,inhibition
1,CC(C)n1cnc2c(Nc3cccc(Cl)c3)nc(N(CCO)CCCO)nc21,60.8% (active)
2,COc1ccc(CNC(=O)C(c2ccc(O)cc2)N(Cc2ccco2)C(=O)c2snc(C(N)=O)c2N)cc1 (stereo not drawn),45% (active)
3,O=C(CN1C(=O)c2ccccc2S1(=O)=O)N1CCc2ccccc21,53% (active)
4,Oc1c(CN2CCCC2)cc(COCc2ccccc2)c2cccnc12,66% (active)
5,CSc1nnc(NC(=O)c2nc(S(=O)(=O)Cc3ccc(C)cc3)ncc2Cl)s1,99% (active)
6,CCN1C(=O)/C(=C\N2CCN(c3cccc(Cl)c3)CC2)SC1=S,45.1% (active)
7,Nc1nonc1-n1nnc(C(=O)N/N=C/c2ccccc2O)c1CN1CCCC1,33.8% (inactive)
8,COc1ccc(NC(=O)c2cc(-c3cc(OC)c(OC)c(OC)c3)nc3ccccc23)c(OC)c1,57% (active)
9,O=C(NCC#CCSc1nnc(-c2cccc3ccccc23)o1)c1cccs1,83.7% (active)
10,CC1CCN(C(=O)c2ccc(S(=O)(=O)Cc3cc(F)ccc3F)c([N+](=O)[O-])c2)CC1,64% (active)
11,COc1ccc2[nH]c(=O)c(CN(Cc3cccnc3)S(=O)(=O)c3ccccc3F)cc2c1,57.4% (active)
12,CCn1c(/C=C/Nc2ccccc2)[n+](CC)c2ccc(C(=O)OCC(F)(F)F)cc21,13.1% (inactive)
13,COc1cc(/C=N/NC(=O)Nc2ccccc2)ccc1OCCOc1ccccc1C,72.8% (active)
14,Oc1ccc(Br)cc1/C=N/Nc1ccccn1,87.7% (active)
15,Oc1ccc(N=Nc2nccs2)c(O)c1,35% (inactive)
16,Cc1ccc2occ(/C=N/NC(=O)c3ccccc3C)c(=O)c2c1,65.8% (active)
17,O=C(COc1ccccc1F)Nc1nc(-c2ccccn2)cs1,53.6% (active)
18,COc1ccc(-c2ccc(Nc3ccc(S(=O)(=O)N4CCCC4)cc3)nn2)cc1OC,53.5% (active)
19,COc1c(C)c2c(c(O)c1C/C=C(\C)CCC(=O)O)C(=O)OC2,80.7% (active)
20,CCc1ccc2c(c1)C1(NN=C(c3ccccc3)S1)C(=O)N2 (stereo not drawn),53.1% (active)
21,COc1cccc(-n2c(SCC(=O)NC3CCCCC3)nc3n[nH]c(C)c3c2=N)c1,51.4% (active)
22,O=c1oc2ccccc2cc1-c1cn(-c2ccccc2)c(=S)[nH]1,96.2% (active)

row,SMILES,inhibition
1,CC1=CC(C)(C)Nc2ccc(OC(=O)CN3C(=O)C4CCCCC4C3=O)cc21 (stereo not drawn),9.75% (inactive)
2,COc1ccc(-c2cc(C(=O)N(C)CC(=O)Nc3ccccc3Cl)c3ccccc3n2)cc1OC,49.2% (active)
3,O=C(CCCCCn1c(=S)[nH]c2cc3c(cc2c1=O)OCO3)N1CCN(c2ccc(F)cc2)CC1,36.2% (inactive)
4,O=C1c2ccccc2C2=Nc3ccccc3SC(c3ccccc3F)C12 (stereo not drawn),23.8% (inactive)
5,CCCCNc1c(-c2cccc(Sc3ccc(OC)cc3)c2)nc2ccccn12,-9.4% (inactive)
6,CC(=O)/C(=N\Nc1ccc(Cl)cc1Cl)Sc1cccc2cccnc12,63% (active)
7,CN(C)CCCn1c(=O)n(Cc2ccccc2)c(=O)c2c3c(sc21)CCCCC3,37.5% (inactive)
8,COc1ccc(N=Cc2c(O)[nH]c3ccccc23)cc1OC,47% (active)
9,CC1CN(C(=O)CCC(=O)NCCCN2CCC(Cc3ccccc3)CC2)c2cc(Cl)ccc2O1 (stereo not drawn),56.8% (active)
10,CC1CCCCC1NC(=O)/C(C#N)=C/C=C/c1ccccc1[N+](=O)[O-] (stereo not drawn),93% (active)
11,COc1ccc(-c2nc3cc(C)ccn3c2NC2CCCCC2)cc1SC1CCCCC1,19.9% (inactive)
12,Oc1c(Cl)cc(Cl)c(Cl)c1Cc1c(O)c(Cl)cc(Cl)c1Cl,90.5% (active)
13,CC12CCC(C(=O)N(NC(=O)c3ccccc3O)C1=O)C2(C)C (stereo not drawn),11.2% (inactive)
14,CSc1nc(N)c(C#N)c(-c2ccccc2Cl)c1C#N,22.9% (inactive)
15,N=c1n(CCc2ccccc2)c2ccccc2n1Cc1ccccc1F,52.5% (active)
16,Cc1cccc(Nc2nc3c(S(=O)(=O)c4ccccc4)nnn3c3ccccc23)c1C,48.2% (active)
17,CCOc1ccc(S(=O)(=O)Nc2cccc(C(=O)NCC3(N4CCCCC4)CCCCC3)c2)cc1,78.6% (active)
18,Cc1ccccc1OCCOc1ccc([N+](=O)[O-])cc1/C=N/n1cnnc1,58.2% (active)
19,O=C1/C(=C\c2ccccc2Cl)SC(=S)N1CCC(=O)N1CCCc2ccccc21,60.8% (active)
20,C=CCSc1nsc(NC(=O)Nc2cccc(C(C)=O)c2)n1,66.8% (active)
21,CC(C)=CC(=O)Nc1nnc(-c2ccc(F)cc2)s1,-17.9% (inactive)
22,CN(C)c1ccnc2sc3c(=O)n(Cc4ccccc4)cnc3c12,64.7% (active)
